Assay outcomes as filed in PubChem.
Hits are enriched below; roughly 21% of the tested compounds scored in any of these assays.
HCV inh: qHTS Assay for Inhibitors of Hepatitis C Virus (HCV) | Huh7.5.1 HCVcc-Cre infection, luciferase reporter, 44 h | actives 3.4% (n = 340,000) | Potency, µM (titrated, usually from 41.8 µM), hits mostly inhibitors
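Cells (1,000/well) were plated 4 h before compound, then infected with HCVcc-Cre virus (~0.5 moi). After 44 h further culture, infection was read as luciferase luminescence following a 15 min substrate incubation at room temperature.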
Pf growth 48h: Primary qHTS for delayed death inhibitors of the malarial parasite plastid, 48 hour incubation. actives 5.9% (n = 310,000). P. falciparum luciferase growth in erythrocytes, 48 h. Potency, µM (titrated, usually from 28.7 µM), hits mostly inhibitors
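Parasite viability was followed by luminescence of a genomically integrated firefly luciferase. Cultures held 0.1% parasitemia at 2% hematocrit (final), incubated under 5% CO2 at 37 C.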
CHX counter: Cycloheximide Counterscreen for Small Molecule Inhibitors of Shiga Toxin; max response, %; cell reporter, cycloheximide protein synthesis inhibition counterscreen; AID 2314, 2010; actives 12% (n = 300,000); in the data active = max response mostly above about 13%, no sharp cut-off; inactive = mostly below about 14%; also: read at 38.3 µM for the half of the compounds with a filed dose
HCMV antiviral: qHTS Assay for inhibitors of the human cytomegalovirus (HCMV); actives 4.5% (n = 410,000); HFF cells, HCMV-luciferase reporter, 72 h; hits give low values; activity change, negative = inhibition, % at 57.5 µM; AID 1259415, 2018; in the data active = activity change below about -60%; inconclusive = no clear call, values can overlap the other calls; inactive = above about -39%
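Luciferase read-out from HCMV-luciferase-infected HFFs (MOI 1 PFU/cell) 72 h post infection at 37C; compounds added after 16 h cell attachment; activity normalized between buffer-only basal and Salinomycin (10uM) inhibitor controls.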
Pf growth 96h: Primary qHTS for delayed death inhibitors of the malarial parasite plastid, 96 hour incubation; P. falciparum luciferase reporter growth, 96 h; Potency, µM (series often up to 28.7 µM), actives largely listed as inhibitors; actives 6.9% (n = 320,000); AID 504834, 2011
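Compounds incubated with erythrocytes infected by luciferase-expressing P. falciparum (2% hematocrit, 0.05% parasitemia final) for 96 hours, 37 C in 5% CO2. Growth inhibition scored as decreased luciferase luminescence.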
Shiga inhibitor: A qHTS for Small Molecule Inhibitors of Shiga Toxin | Vero cells, Shiga toxin protein synthesis inhibition reporter | inhibition, % at 38.7 µM | actives 9.2% (n = 290,000) | AID 2315, 2010; in the data active = inhibition mostly above about 28%, no sharp cut-off; inactive = mostly below about 43%
Numbers stand for hits; 0 = inactive; ? = inconclusive; - = not tested or not shown; [ ] = remark or other dose. Unless noted, calls follow the shape of the dose curve; as a rule, active = well fitted inhibition curve with a large enough effect; inconclusive = small, poorly fitted or top-dose-only effect, or another doubt; inactive = no such curve, though single readings can be large or run the other way.

SMILES	HCV inh	Pf growth 48h	CHX counter	HCMV antiviral	Pf growth 96h	Shiga inhibitor
O=C1C(Cl)=C(Nc2ccc(O)cc2)C(=O)c2ccccc21	?	?	23	-99	0	48
CC(=O)Oc1ccc(-c2csnn2)cc1	0	0	0	?	0	0
CC(=O)Nc1sc2c(c1C#N)CCCC2	11.2µM	0	0	0	?	0
CC(C)(Oc1ccc(Cl)cc1)C(=O)Nc1ccc(-c2nc3ncccc3o2)cc1	-	-	-	0	-	-
CC(C)C(=O)Nc1sc2c(c1C#N)CCCCC2	?	0	23.8	0	0	61.8
COc1ccc(-n2ccn(Cc3ccccc3Cl)c(=O)c2=O)cc1OC	-	-	-	0	-	-
Cc1cc(O)cc2c1C1CCC3(C)C(=O)CCC3C1C=C2 (stereo not given)	0	-	-	-97	-	-
COc1ccc(OCC(=O)N/N=C(\C)c2ccc(OC)cc2)cc1	0	0	0	0	0	0
CN(Cc1ccccc1)C(=O)C1CCCN(Cc2ccc(Cl)cc2)C1 (stereo not given)	1.4µM	0	0	0	0	0
COc1cc2c(cc1OC)C(C)N(S(=O)(=O)c1ccc(Cl)nc1)CC2 (stereo not given)	0	?	0	0	?	0
CC(C)(C)c1csc(NC(=O)C2=COCCO2)n1	0	0	-	0	0	-
CC(=O)Oc1ccc2c(=O)c(-c3nc4ccccc4s3)coc2c1	0	0	60	0	0	95
CSc1ccccc1C(=O)Nc1nc2ccccc2[nH]1	0	0	39	0	0	73
Cc1cccc(NCc2nc3ccccc3n2C)c1	0	0	0	0	-	0
Cc1nc2c(C(=O)NCc3ccc4c(c3)OCO4)cnn2c(C)c1Cc1ccc(F)cc1Cl	0	?	0	0	13µM	0
O=C(N/N=C1/CC2C=CCC12)c1cccs1 (stereo not given)	0	0	42	0	0	80
O=C(c1ccc2ccccc2c1)N1CCn2c(nnc2C(=O)N2CCOCC2)C1	-	-	-	0	-	-
CC12CC[C@H]3[C@@H](CCC4(O)C[C@H](O)CCC34/C=N/NC(=O)c3ccc(O)cc3)C1(O)CCC2C1=CC(=O)OC1 (stereo not given in full)	0	0	0	0	0	0
CC12CCC(C(=O)N(CSC(=S)N/N=C\c3ccccc3O)C1=O)C2(C)C (stereo not given)	0	10.4µM	26.0	0	?	0
Cc1ccc(C)c(Cn2nnc3c(=O)[nH]c(C4CCCN(S(=O)(=O)Cc5ccccc5)C4)nc32)c1 (stereo not given)	0	0	0	0	0	0
CN=C1S/C(=C\c2ccc(SC)cc2)C(=O)N1C	?	0	33	0	0	56
COc1ccccc1Nc1nc(N)nc(CSC(=S)N2CC(C)CC(C)C2)n1 (stereo not given)	?	?	0	0	10µM	0
Cc1ccc(NC(=O)c2ccc(-c3cc(Cl)ccc3Cl)o2)c(C)c1	-	-	-	0	-	-
Cc1cccc(-c2ccc(NC(=O)C3CCN(CC4CC4)CC3)cc2)c1	10µM	?	0	0	0	0
Cc1ccc(C(=O)Nc2nnc(S(=O)(=O)N3CCCc4ccccc43)s2)cc1	-	-	-	0	-	-
SMILES	HCV inh	Pf growth 48h	CHX counter	HCMV antiviral	Pf growth 96h	Shiga inhibitor
CCSC1=N/C(=C\c2ccc3c(c2)OCO3)C(=O)S1	0	0	0	0	0	0
Cc1ccc2oc(=O)n(CCNC(=O)Nc3ccc(C)c(F)c3)c2c1	-	-	-	0	-	-
COc1ccc(C(CNC(=S)NCc2ccccc2)N2CCCC2)cc1 (stereo not given)	0	0	0	0	?	0
CCOC(=O)c1c(NC(=O)C[n+]2ccc(Cc3ccccc3)cc2)sc(C)c1C	1.3µM	?	0	0	0	0
Cc1cccc(C)c1NC(=O)C(C)NCc1cccs1 (stereo not given)	-	-	-	0	-	-
CCc1ccc(OCC(=O)N2CCN(c3ccccc3F)CC2)cc1	0	0	0	0	6.57µM	0
C=C(C)COc1ccc(-c2[nH]ncc2-c2ccc(Br)cc2)c(O)c1	?	3.7µM	0	-94	1.7µM	0
CCCNC(=O)C1(CC2CC(c3ccccc3)=NO2)CCNCC1 (stereo not given)	0	-	-	0	-	-
